Results reported in PubChem BioAssay (NCI).
This is part of a sample that, as a whole, favours compounds with a hit. Of some 79,000 tested, about 15% had one in any assay. A number with no mark means an inactive call. Active and inactive are the calls of the source. Cut-off read from the data, not from the text of the source: active = growth inhibition above about 70%; inactive = the rest.

Assays:
[1] = NCI Yeast Anticancer Drug Screen. Data for the rad50 strain (AID 155);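 note: 0% = growth of vehicle-only cultures of the same strain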; conditions: S. cerevisiae rad50 strain growth inhibition; at 50.0 µM; stronger effect = higher value
How it was run: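 Readout: growth inhibition relative to vehicle-treated cultures. Compound exposure was carried out in a genetically defined yeast strain deficient in DNA damage repair.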

[2] = NCI Yeast Anticancer Drug Screen. Data for the mec2-1 strain (AID 157); conditions: S. cerevisiae mec2-1 strain, at 50.0 µM, stronger effect = higher value
How it was run: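 Compounds were applied to mec2-1 yeast cells. Their growth was then compared with that of vehicle-treated cultures to give growth inhibition.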

[3] = NCI Yeast Anticancer Drug Screen. Data for the sgs1 mgt1 strain (AID 161);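 note: 0% = growth of cultures given vehicle only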; conditions: S. cerevisiae sgs1 mgt1 strain, at 50.0 µM, stronger effect = higher value
How it was run: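 Growth of a repair-deficient yeast mutant was monitored after compound treatment and expressed as inhibition relative to vehicle-treated cultures.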

[4] = NCI Yeast Anticancer Drug Screen. Data for the cln2 rad14 strain (AID 165);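 note: 0% = growth equal to vehicle treated cultures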; conditions: S. cerevisiae cln2 rad14 strain, at 50.0 µM, stronger effect = higher value
How it was run: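 Strain: cln2 rad14 yeast, altered in cell cycle control and DNA damage repair. Read-out: growth inhibition vs vehicle.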

[5] = NCI Yeast Anticancer Drug Screen. Data for the bub3 strain (AID 167); conditions: S. cerevisiae bub3 mutant strain, at 50.0 µM, stronger effect = higher value
How it was run: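 Readout: yeast growth inhibition, expressed relative to vehicle-only wells. The test organism is a mutant strain from a panel with lesions in DNA repair or checkpoint genes.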

[6] = NCI Yeast Anticancer Drug Screen. Data for the mlh1 rad18 strain (AID 175); conditions: S. cerevisiae mlh1 rad18 strain growth inhibition; at 50.0 µM; stronger effect = higher value
How it was run: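 A repair-deficient yeast strain is exposed to test compound, and growth is scored relative to vehicle-treated controls.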

For `CNC(=S)c1nnsc1N`, the growth inhibition [1] was 1.7%, the growth inhibition [2] was -0.8% and the growth inhibition [3] was 21.6%. The growth inhibition [4] was -2.45%, the growth inhibition [5] was 6.3% and the growth inhibition [6] was -0.4%.
With `Cn1c2c(c3ccccc3c1=O)C(=O)c1ccccc1-2` the growth inhibition [1] was 43%, the growth inhibition [2] was -14.2% and the growth inhibition [3] was 9.3%. The growth inhibition [4] was 26.1%, the growth inhibition [5] was 7.7% and the growth inhibition [6] was -23.7%.
Molecule `COC(=O)C(C(=O)C(=O)NC1Nc2ccc(C)cc2S1)c1nc2ccc(Cl)cc2[nH]c1=O` (stereo not drawn) has a growth inhibition [1] of 18.2%, a growth inhibition [2] of -12.3% and a growth inhibition [3] of 11.5%. It also gave a growth inhibition [4] of 21.1%, a growth inhibition [5] of 13.2% and a growth inhibition [6] of 28.9%.
In the case of `CC1CC(C(=O)OC2OC(COC3OC(CO)C(OC4OC(C)C(O)C(O)C4O)C(O)C3O)C(O)C(O)C2O)C2CCC3(C)C(=CCC4(C)C3CCC3C(C)(CO)C(O)C(O)CC34C)C2C1C` (stereo not drawn), the growth inhibition [1] is reported as 60.1%, the growth inhibition [2] is reported as 68.1% and the growth inhibition [3] is reported as 72.8% (active). For the same molecule, the growth inhibition [4] was 26.8%, the growth inhibition [5] was 77.8% (active) and the growth inhibition [6] was 24.4%.
With `CCC/C(Cl)=N/OC(=O)Nc1cccc(F)c1` the growth inhibition [1] was -2.75%, the growth inhibition [2] was -6.9% and the growth inhibition [3] was 90.8% (active). For the same molecule, the growth inhibition [4] was 16.6%, the growth inhibition [5] was 45% and the growth inhibition [6] was 41.5%.
`N#CC1(C#N)C2CCCCC23OC(=N)C1(C#N)C(c1ccccc1)O3` (stereo not drawn) gave a growth inhibition [1] of 9.3%, a growth inhibition [2] of 12.2% and a growth inhibition [3] of -22.7%. It also gave a growth inhibition [4] of -15.3%, a growth inhibition [5] of -29.9% and a growth inhibition [6] of -16.6%.
Molecule `CC1CC(=O)N(N(C)C)C(C#N)(C#N)C1(C#N)C#N` (stereo not drawn) has a growth inhibition [1] of 24.4%, a growth inhibition [2] of 30.6% and a growth inhibition [3] of 11.2%. For the same molecule, the growth inhibition [4] was 17.5%, the growth inhibition [5] was 0.8% and the growth inhibition [6] was 80.5% (active).
`COc1ccc(/C=c2\[nH]c3nc(=O)c(N4CCOCC4)c(N)n3c2=O)cc1` gave a growth inhibition [1] of 0.9%, a growth inhibition [2] of -19.4% and a growth inhibition [3] of 1.6%. The growth inhibition [4] was -11.8%, the growth inhibition [5] was -26.1% and the growth inhibition [6] was -10.2%.
Molecule `Cc1ccc(/C=N/Nc2nncc3ccccc23)s1` has a growth inhibition [1] of 14.8%, a growth inhibition [2] of 16.1% and a growth inhibition [3] of 16.7%. For the same molecule, the growth inhibition [4] was 21.2%, the growth inhibition [5] was 21.7% and the growth inhibition [6] was 38.5%.
Molecule `CC1OC23CCCCC2C(C#N)(C#N)C1(C#N)C(=N)O3` (stereo not drawn) has a growth inhibition [1] of 3.65%, a growth inhibition [2] of 9.5% and a growth inhibition [3] of -36%. The growth inhibition [4] was -22.9%, the growth inhibition [5] was -35% and the growth inhibition [6] was 2.95%.
With `CC(C)C1OC(N)=C(C#N)C1(C#N)C#N` (stereo not drawn) the growth inhibition [1] was 8.9%, the growth inhibition [2] was 27% and the growth inhibition [3] was -7.35%. It also gave a growth inhibition [4] of -11.8%, a growth inhibition [5] of -19% and a growth inhibition [6] of -38.6%.
Molecule `c1ccc(N(c2ccccc2)c2ccccc2)cc1` has a growth inhibition [1] of 5%, a growth inhibition [2] of -14.7% and a growth inhibition [3] of 1.9%. It also gave a growth inhibition [4] of 7.1%, a growth inhibition [5] of -10.4% and a growth inhibition [6] of 4.05%.
`O=C1NC(N/N=C\c2ccccc2)=N/C1=C/c1ccccc1` gave a growth inhibition [1] of -2.9%, a growth inhibition [2] of 5.2% and a growth inhibition [3] of -0.1%. For the same molecule, the growth inhibition [4] was 2.25%, the growth inhibition [5] was -0.3% and the growth inhibition [6] was -26.5%.
Molecule `N#CC(=S)Nc1ccc(F)cc1` has a growth inhibition [1] of 20.2%, a growth inhibition [2] of 26.1% and a growth inhibition [3] of 30.7%. The growth inhibition [4] was -17.8%, the growth inhibition [5] was 10.9% and the growth inhibition [6] was -5.8%.
Work on `COc1cc([C@H]2OC[C@H]3[C@@H]2CO[C@@H]3c2cc(OC)c3c(c2)OCO3)cc(OC)c1OC` yielded a growth inhibition [1] of 17.1%, a growth inhibition [2] of -2.25% and a growth inhibition [3] of 1.25%. It also gave a growth inhibition [4] of 21.7%, a growth inhibition [5] of 39% and a growth inhibition [6] of -80.7%.
With `CC(C)=CCc1c(OC(=O)c2c(C)cc(O)cc2O)cc(CO)c(CO)c1O` the growth inhibition [1] was 5.1%, the growth inhibition [2] was 11.4% and the growth inhibition [3] was 30.4%. It also gave a growth inhibition [4] of 5.95%, a growth inhibition [5] of 8.65% and a growth inhibition [6] of -54.9%.
With `O=C(CCc1ccc(O)c(O)c1)c1ccc(O)c(O)c1O` the growth inhibition [1] was 2.05%, the growth inhibition [2] was -19.9% and the growth inhibition [3] was 9.1%. It also gave a growth inhibition [4] of 2.6%, a growth inhibition [5] of -17.1% and a growth inhibition [6] of -33.9%.
Molecule `COc1ccc2cc1Oc1ccc(cc1)CC1c3cc(OC)c(cc3CCN1C)Oc1c(OC)c(OC)cc3c1C(C2)N(C)CC3` (stereo not drawn) has a growth inhibition [1] of -4.6%, a growth inhibition [2] of -15.7% and a growth inhibition [3] of -6.8%. It also gave a growth inhibition [4] of 6.9%, a growth inhibition [5] of 5.25% and a growth inhibition [6] of -43.3%.
